# Measured values: PubChem BioAssay (NCATS)
# Several values for one entry are separate records, joined by “and”; a condition that tells them apart may be missing. Equal entries are not always repeated. Results filed as inconclusive are left out. Values without a mark were called inactive. Activity calls are given as the source filed them. The call rests on the fitted dose curve; in most records, active means well fitted curve in the direction sought with a large enough effect; inconclusive means small, poorly fitted or top-dose-only effect, or another doubt; inactive means no such curve, though single readings can be large; an effect the other way counts as inactive or inconclusive.
# Key:
# [1] = target: Cellular tumor antigen p53 (Homo sapiens) (UniProt P04637); assay: Primary qHTS for small molecule compounds that upregulate eGFP-tagged delta133p53alpha (in N-terminal) cells. (AID 2060322); details: NCI-H358 eGFP-delta133p53alpha fluorescence, 24 h; activation: active compounds read high; further: nearly all actives have a fitted effect of over 75% in size;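 on activation: cells pre-induced with doxycycline then dosed without doxycycline; series mostly up to about 56 µM; 0% = DMSO vehicle and 100% = reference activator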
# In short: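 NCI-H358 cells pre-induced 24 h with 10 ng/ml doxycycline for eGFP-delta133p53alpha, plated dox-free and exposed 24 h at 37C to titrated compounds. Fixed, Hoechst-stained; gated GFP peak intensity by laser scanning cytometry, normalized to DMSO (0%) and 57.5 uM 5-azacytidine (100%).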
# [2] = BET inhibitor-based combinations targeting novel dependencies in MECOM-rearranged (r) AML: OCI-AML3 cell line (AID 2202232); details: Potency: OCI-AML3 viability; further: nearly all actives have a fitted effect of over 35% in size
# In short: (§1)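 Readout: CellTiter-Glo luminescence. Exposure: 48 h, 11 concentrations, 500 cells/well. Metric: AUC and within-line Z-AUC after DMSO/empty-well normalization.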
# [3] = BET inhibitor-based combinations targeting novel dependencies in MECOM-rearranged (r) AML: MV-4-11 cell line (AID 2202233); further: nearly all actives have a fitted effect of over 45% in size
# In short: (§2)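 Seeding density was 500 cells/well, and drug exposure lasted 48 hr under standard culture conditions. Read-out used CellTiter-Glo reagent with a 15 min room-temperature incubation before luminescence measurement; AUC and Z-AUC summarize the normalized responses.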
# [4] = BET inhibitor-based combinations targeting novel dependencies in MECOM-rearranged (r) AML: AML-194 cell line (AID 2202237; further: nearly all actives have a fitted effect of over 40% in size)
# In short: as §1
# [5] = BET inhibitor-based combinations targeting novel dependencies in MECOM-rearranged (r) AML: HNT-34 cell line (AID 2202234); further: nearly all actives have a fitted effect of over 35% in size
# In short: as §2
# [6] = BET inhibitor-based combinations targeting novel dependencies in MECOM-rearranged (r) AML: AML-191 cell line (AID 2202236; further: nearly all actives have a fitted effect of over 35% in size)
# In short: as §1
# [7] = BET inhibitor-based combinations targeting novel dependencies in MECOM-rearranged (r) AML: UCSD-AML1 cell line (AID 2202235); further: nearly all actives have a fitted effect of over 40% in size
# In short: as §2
# Potency means the concentration at half of the fitted maximal effect.
# Chain of Cellular tumor antigen p53 (Homo sapiens) (P04637 whole entry, looked up): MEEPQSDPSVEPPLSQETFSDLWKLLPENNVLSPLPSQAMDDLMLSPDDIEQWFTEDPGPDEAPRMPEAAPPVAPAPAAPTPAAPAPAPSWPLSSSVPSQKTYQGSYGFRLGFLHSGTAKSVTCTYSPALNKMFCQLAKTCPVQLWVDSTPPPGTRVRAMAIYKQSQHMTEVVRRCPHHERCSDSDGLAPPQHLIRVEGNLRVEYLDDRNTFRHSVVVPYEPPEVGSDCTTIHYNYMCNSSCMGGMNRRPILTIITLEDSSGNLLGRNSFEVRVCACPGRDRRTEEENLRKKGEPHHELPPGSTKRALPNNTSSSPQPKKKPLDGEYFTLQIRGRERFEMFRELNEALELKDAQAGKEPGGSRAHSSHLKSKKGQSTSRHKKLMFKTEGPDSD
SMILES,activation [1],Potency [2],Potency [3],Potency [4],Potency [5],Potency [6],Potency [7],Potency [1]
COc1cccc([C@@H](C)NCCCc2ccccc2Cl)c1,-21.4%,16.6 µM (active),20.9 µM (active),23.5 µM (active),–,–,–,–
COc1cc2ncn(-c3cc(OCc4ccccc4S(C)(=O)=O)c(C#N)s3)c2cc1OC,-10.5%,–,inactive,inactive,inactive,inactive,–,–
COc1ccc(-c2cc(=O)c3c(O)cc(O)cc3o2)cc1O,29.3%,–,5.25 µM (active),–,–,–,–,–
CCn1c(-c2nonc2N)nc2cnc(Oc3cccc(NC(=O)c4ccc(OCCN5CCOCC5)cc4)c3)cc21,-20.5%,–,0.332 µM (active),–,–,–,–,–
Cn1c(Nc2ccc(C(F)(F)F)cc2)nc2cc(Oc3ccnc(-c4ncc(C(F)(F)F)[nH]4)c3)ccc21,0.151%,2.95 µM (active),–,–,0.332 µM (active),0.833 µM (active),0.833 µM (active),–
CC(C)(C)c1cc(C(C)(C)C)c(NC(=O)c2c[nH]c3ccccc3c2=O)cc1O,27.3%,–,23.5 µM (active),–,–,–,–,–
CNC(=O)c1cc(COc2nnc(Nc3ccc(Cl)cc3)c3ccoc23)ccn1,-2.64%,inactive,–,inactive,–,inactive,–,–
COc1cc2ncnc(Nc3cccc(Br)c3)c2cc1OC,29.9%,–,9.34 µM (active),–,9.34 µM (active),20.9 µM (active),20.9 µM (active),–
O=C(/C=C/C#Cc1cccc(NS(=O)(=O)c2ccccc2)c1)NO,-10.1%,–,0.182 µM (active),0.91 µM (active),0.723 µM (active),0.723 µM (active),0.645 µM (active),–
Cc1ccc(C(=O)Nc2ccc(CN3CCN(C)CC3)c(C(F)(F)F)c2)cc1C#Cc1cnc2cccnn12,–,1.86 µM (active),0.0263 µM (active),1.48 µM (active),–,0.934 µM (active),–,7.69 µM (active) and 10.7 µM (active)
CC[C@@]1([C@@H]2O[C@@H]([C@H]3O[C@@](O)(CO)[C@H](C)C[C@H]3C)C[C@H]2C)CC[C@H]([C@]2(C)CC[C@]3(C[C@H](O)[C@@H](C)[C@@H]([C@@H](C)[C@@H](OC)[C@H](C)C(=O)O)O3)O2)O1,7.91%,–,0.574 µM (active),–,0.0811 µM (active),–,0.288 µM (active),–
O=C1CCc2ccc(OCCCCN3CCN(c4cccc(Cl)c4Cl)CC3)cc2N1,-4.19%,–,16.6 µM (active),26.3 µM (active),20.9 µM (active),23.5 µM (active),23.5 µM (active),–
Nc1nc2[nH]cc(CCc3ccc(C(=O)N[C@@H](CCC(=O)O)C(=O)O)cc3)c2c(=O)[nH]1,-41.3%,–,0.372 µM (active),inactive,inactive,0.525 µM (active),1.05 µM (active),–
CN1CCC(=C2c3ccccc3CCc3sccc32)CC1,-15.1% and 66.1%,–,33.2 µM (active),–,–,–,–,–
CCc1cc(-c2n[nH]c(C)c2-c2ccc3c(c2)OCCO3)c(O)cc1O,2.7%,–,4.68 µM (active),16.6 µM (active),14.8 µM (active),–,–,–
CCN(CC)CCCCNc1nc2cc(Cl)c(Cl)cc2nc1-c1ccc(-c2cccs2)s1,–,20.9 µM (active),–,–,–,26.3 µM (active),–,6.85 µM (active)
CCOC(=O)[C@@H](N)CCC(=O)N[C@@H](CSCc1ccccc1)C(=O)N[C@@H](C(=O)OCC)c1ccccc1,-1.42%,–,18.6 µM (active),–,26.3 µM (active),16.6 µM (active),–,–
O=c1cc(-c2ccccc2)oc2cc(O)cc(O)c12,3.3%,–,16.6 µM (active),–,23.5 µM (active),–,–,–
OC[C@H](Cc1ccccc1)Nc1nc(Oc2ccc3c(c2)CCC3)nc2c1ncn2Cc1ccc(-c2ccccc2)cc1,-44.8%,8.33 µM (active),–,–,7.42 µM (active),–,4.68 µM (active),–
COc1cccc(OC)c1-c1cc(C(=O)NC2(C(=O)O)C3CC4CC(C3)CC2C4)nn1-c1ccnc2cc(Cl)ccc12 (stereo not drawn),-14.3%,–,inactive,inactive,inactive,inactive,inactive,–
COc1cc2c(cc1OC)[C@@H]1C(=O)c3ccc4c(c3O[C@@H]1CO2)C=CC(C)(C)O4,-3.86%,–,6.61 µM (active),20.9 µM (active),23.5 µM (active),9.34 µM (active),–,–
O=C(Nc1ccccc1Br)N[C@@H]1CCN(c2ccc(C(F)(F)F)cn2)C1,10.1%,–,inactive,inactive,inactive,inactive,inactive,–
